# Test results as given in PubChem BioAssay.
# Active and inactive are the calls of the source. Unless noted, the rule behind the calls is not given here.
# Legend:
# [1] = resazurin metabolic signal in HepG2 cells – cell-based, resazurin fluorescence, 24 h, PK04 Diversity Set, profiling panel (AID 1172); details: HepG2 viability, higher = more signal
# [2] = budding yeast growth changes without added modifier – OD600, strain BY4716, 24 h, basal condition, primary screen (AID 1173); details: S. cerevisiae BY4716 growth, OD600, 24 h; higher = more signal, called active from +8 up or from −8 down
# [3] = viability profiling in MM1S myeloma cells – cell-based, resazurin fluorescence, basal, 24 h, PK04 Diversity Set, profiling panel (AID 1174); details: higher = more signal, called active from +8 up or from −8 down;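 note: MM1S multiple myeloma cell line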
# [4] = molecular target: Dihydroorotate dehydrogenase (quinone), mitochondrial (Plasmodium falciparum (isolate 3D7)) (UniProt Q08210); test: inhibition of P. falciparum DHODH – biochemical, C-terminal His tag, absorbance 600 nm, primary screen (AID 1175); details: PfDHODH enzyme, DCIP absorbance 600 nm; higher = more signal, called active from +8 up or from −8 down;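 note: recombinant parasite enzyme with a five histidine tag at its C terminus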
# [5] = inhibition of PAO1 biofilm formation – strain PAO1, LB-PBS medium, absorbance 600 nm, primary screen (AID 1176); details: P. aeruginosa PAO1 growth/biofilm, A600, 12 h; higher = more signal
# [6] = growth modulation of vineyard yeast isolate – strain RM11-1a, OD600, basal, 24 h, primary screen (AID 1177);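 note: cultures grown under basal conditions with no added stressor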; details: S. cerevisiae RM11-1a growth, OD600, 24 h; higher = more signal, called active from +8 up or from −8 down
# [7] = growth of efflux-deficient E. coli DRC39 – strain DRC39, OD650, 24 h, E. coli filamentation inducers, primary screen (AID 1178);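 note: growth measured as culture turbidity by optical density at 650 nm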; details: E. coli DRC39 acrAB, higher = more signal, called active from +8 up or from −8 down
# [8] = growth of efflux-deficient E. coli DRC39 – strain DRC39, OD650, 48 h, E. coli filamentation inducers, primary screen (AID 1179);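 note: screen aims at cell division blockers that make cells filament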; details: E. coli DRC39 delta-acrAB growth, higher = more signal, called active from +8 up or from −8 down
# [9] = viability profiling in RPMI8226 myeloma cells – cell-based, resazurin fluorescence, basal, 24 h, PK04 Diversity Set, profiling panel (AID 1180); details: higher = more signal;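 note: RPMI8826 multiple myeloma cell line at 5000 cells per well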
# [10] = molecular target: E3 ubiquitin-protein ligase XIAP (Homo sapiens) (UniProt P98170); test: small molecules binding XIAP protein – biophysical, small-molecule microarray, fluorescence 635 nm, primary screen (AID 1181); details: higher = more signal;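 note: score merges 667 nm emission and signal to noise over triplicate slides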
# [11] = system: XIP peptide (Xip251-270) binding; test: XIP fragment 251-270 binding compounds – biochemical, small-molecule microarray, fluorescence 635/667 nm, 0.1 µg/mL protein, primary screen (AID 1182); details: fluorescent protein binding, 635 nm, higher = more signal, called active from +8 up or from −8 down
# [12] = system: XIP peptide (Xip251-270); test: compounds binding XIP fragment 251-270 – biochemical, small-molecule microarray, fluorescence 635/667 nm, 0.5 µg/mL protein, primary screen (AID 1183); details: fluorescence 635 nm, higher = more signal
# [13] = blood-stage malaria parasite viability loss – strain 3D7, DAPI fluorescence, 100 nL, primary screen (AID 1184);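 note: parasites grown inside human red blood cells in medium with human serum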; details: P. falciparum 3D7 growth, 3 d, higher = more signal
# [14] = molecular target: Homeobox protein Hox-A13 (Mus musculus) (UniProt Q62424); test: disruptors of Hoxa13 oligonucleotide interaction – biochemical, fluorescence polarization, labeled oligonucleotide, primary screen (AID 1185); details: Hoxa13:DNA binding, 15 min, higher = more signal, called active from +8 up or from −8 down
# [15] = blockers of DNA damage checkpoint Chk1 activation – imaging, HeLa, hydroxyurea, phospho-Chk1 antibody, percent positive cells, primary screen (AID 1186); details: hydroxyurea-induced phospho-Chk1 immunofluorescence imaging, higher = more signal
# [16] = blockers of DNA damage checkpoint Chk1 activation – imaging, HeLa, hydroxyurea, phospho-Chk1 nuclear intensity, primary screen (AID 1187); details: hydroxyurea-induced phospho-Chk1 immunofluorescence imaging, higher = more signal
# Sequence of E3 ubiquitin-protein ligase XIAP (Homo sapiens) (P98170 whole entry, looked up, the tested form may be a part): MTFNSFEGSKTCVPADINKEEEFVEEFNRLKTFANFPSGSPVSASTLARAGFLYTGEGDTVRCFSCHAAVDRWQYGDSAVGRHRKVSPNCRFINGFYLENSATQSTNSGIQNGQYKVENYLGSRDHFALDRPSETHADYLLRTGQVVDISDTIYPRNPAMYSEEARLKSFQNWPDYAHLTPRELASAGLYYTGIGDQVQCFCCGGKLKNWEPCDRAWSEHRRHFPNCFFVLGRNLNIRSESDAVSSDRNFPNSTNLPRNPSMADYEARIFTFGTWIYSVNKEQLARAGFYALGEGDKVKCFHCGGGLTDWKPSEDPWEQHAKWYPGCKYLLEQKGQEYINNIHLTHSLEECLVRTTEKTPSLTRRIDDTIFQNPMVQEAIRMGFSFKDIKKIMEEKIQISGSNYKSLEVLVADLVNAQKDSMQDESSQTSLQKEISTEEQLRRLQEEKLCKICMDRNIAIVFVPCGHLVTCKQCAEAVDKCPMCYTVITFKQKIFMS
# Sequence of Dihydroorotate dehydrogenase (quinone), mitochondrial (Plasmodium falciparum (isolate 3D7)) (Q08210 whole entry, looked up): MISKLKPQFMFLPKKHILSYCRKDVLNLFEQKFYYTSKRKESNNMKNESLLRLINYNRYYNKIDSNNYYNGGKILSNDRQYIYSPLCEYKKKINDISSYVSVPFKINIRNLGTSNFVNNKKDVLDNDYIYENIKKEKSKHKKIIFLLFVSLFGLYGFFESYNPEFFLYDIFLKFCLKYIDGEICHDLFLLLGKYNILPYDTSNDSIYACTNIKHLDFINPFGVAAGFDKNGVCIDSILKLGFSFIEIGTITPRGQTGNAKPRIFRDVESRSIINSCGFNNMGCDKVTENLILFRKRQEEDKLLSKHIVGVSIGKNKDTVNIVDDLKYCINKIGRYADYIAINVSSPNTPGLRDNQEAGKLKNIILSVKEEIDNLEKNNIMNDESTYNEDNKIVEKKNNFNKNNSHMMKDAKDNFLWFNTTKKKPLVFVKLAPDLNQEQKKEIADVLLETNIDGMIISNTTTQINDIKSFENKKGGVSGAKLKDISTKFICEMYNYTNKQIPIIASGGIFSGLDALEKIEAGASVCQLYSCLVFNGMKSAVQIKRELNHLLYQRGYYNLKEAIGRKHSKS
# Sequence of Homeobox protein Hox-A13 (Mus musculus) (Q62424 whole entry, looked up): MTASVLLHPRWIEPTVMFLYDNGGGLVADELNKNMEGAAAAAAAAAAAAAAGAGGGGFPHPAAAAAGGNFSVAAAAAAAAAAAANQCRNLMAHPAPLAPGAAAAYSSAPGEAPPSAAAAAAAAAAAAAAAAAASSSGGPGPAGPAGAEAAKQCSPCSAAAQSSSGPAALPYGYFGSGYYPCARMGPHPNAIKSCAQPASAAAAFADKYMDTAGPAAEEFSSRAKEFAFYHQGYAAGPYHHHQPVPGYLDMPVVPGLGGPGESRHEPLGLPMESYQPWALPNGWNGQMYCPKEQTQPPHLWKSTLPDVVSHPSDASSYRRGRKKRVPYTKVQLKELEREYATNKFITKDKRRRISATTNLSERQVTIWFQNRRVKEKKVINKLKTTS
Compound,z-score [1],z-score [2],z-score [3],composite z-score [4],z-score [5],z-score [6],z-score [7],z-score [8],z-score [9],composite z-score [10],composite z-score [11],composite z-score [12],z-score [13],z-score [14],z-score [15],z-score [16]
COC(=O)[C@@]1(Cc2ccc(OC)cc2)[C@H]2c3cc(C(=O)N4CCCC4)n(CCSCCO)c3C[C@H]2CN1C(=O)c1ccccc1,0.353,1.6 (inactive),0.129 (inactive),-0.0408 (inactive),0.923 (inactive),1.47 (inactive),-1.18 (inactive),-0.739 (inactive),-1.3,0.187,0.0308 (inactive),0.826,-1.44,-5.24 (inactive),1.35 (inactive),1.04 (inactive)
CCCCN1CC=CC23O[C@@H]4/C=C\CCCOC(=O)C4[C@H]2C(=O)N(CCCCCO)[C@@H]3C1=O (some centres undefined),0.641,-0.287 (inactive),0.451 (inactive),-0.757 (inactive),1.02 (inactive),-1.06 (inactive),0.0497 (inactive),-0.15 (inactive),0.313,0.161,-0.359 (inactive),0.41,1.34,-4.13 (inactive),1.19 (inactive),0.831 (inactive)
COCC(=C=CC[C@@H](O)c1ccc(OCCO)cc1)C[C@@H](O)c1ccccn1,-0.495,-0.58 (inactive),-0.46 (inactive),-2.5 (inactive),1.05 (inactive),-0.0975 (inactive),0.0525 (inactive),0.0639 (inactive),-0.104,0.0785,1.51 (inactive),-0.161,0.797,-5.97 (inactive),0.117 (inactive),0.265 (inactive)
COCCOC(=O)N1C(=O)[C@@]2(c3ccccc31)[C@H](C(N)=O)[C@H]1C(=O)O[C@H](c3ccccc3)[C@H](c3ccccc3)N1[C@@H]2c1ccc(O)cc1,-0.755,-0.494 (inactive),-0.593 (inactive),-0.294 (inactive),0.806 (inactive),0.275 (inactive),0.396 (inactive),0.787 (inactive),-1.01,0.175,-0.114 (inactive),0.726,0.373,-4.73 (inactive),-0.0504 (inactive),-0.194 (inactive)
[N-]=[N+]=Nc1ccccc1[C@H]1OC(c2ccc(OCCCO)cc2)=N[C@@]1(CCS(=O)(=O)c1ccccc1)C(=O)NCc1ccccc1,0.614,-0.008 (inactive),-0.548 (inactive),0.44 (inactive),0.441 (inactive),-0.22 (inactive),-0.0211 (inactive),-0.77 (inactive),-0.129,0.0623,0.273 (inactive),0.774,-2.48,-1.99 (inactive),0.517 (inactive),0.227 (inactive)
COC(=O)[C@@]1(Cc2ccc(OC)cc2)[C@H]2c3cc(C(=O)N4CCCC4)n(CCc4ccc(O)c(O)c4)c3C[C@H]2CN1C(=O)c1ccccc1,-1.37,1.04 (inactive),-1.79 (inactive),-0.487 (inactive),2.16 (inactive),0.397 (inactive),-0.215 (inactive),-0.163 (inactive),-1.33,0.0517,1.75 (inactive),0.83,-1.62,-6.01 (inactive),0.264 (inactive),0.379 (inactive)
COCCCNC(=O)[C@]1(Cc2ccccc2)N=C(c2ccc(OCCCO)cc2)O[C@@H]1c1ccccc1CN=[N+]=[N-],-0.316,-1.29 (inactive),-0.491 (inactive),-0.925 (inactive),1.8 (inactive),0.0435 (inactive),0.228 (inactive),1.55 (inactive),-1.08,0.0136,1.88 (inactive),0.711,-2.33,-3.2 (inactive),-0.6 (inactive),-0.537 (inactive)
CN1C(=O)C2C=CC(C(O)c3ccccc3)N(N3CCCCC3)C2C1=O (centres undefined),-0.894,0.429 (inactive),-0.983 (inactive),0.0669 (inactive),0.462 (inactive),-0.023 (inactive),-1.32 (inactive),-1.4 (inactive),-1.56,0.263,0.344 (inactive),0.797,-0.261,-5.01 (inactive),0.246 (inactive),-0.455 (inactive)
CC(=O)NCCCC[C@@H]1NC(=O)[C@H]2C[C@@H](C(=O)O)[C@@H](c3ccc(O)cc3)N2C1=O,0.273,-1.35 (inactive),-0.481 (inactive),-0.24 (inactive),0.711 (inactive),3.29 (inactive),-1.91 (inactive),-0.879 (inactive),0.002,0.5,1.01 (inactive),0.764,-1.71,4.77 (inactive),0.402 (inactive),0.207 (inactive)
CC#CC(=O)Oc1ccc(Br)cc1C=CC(=O)OCC,-0.0419,-14.7 (active),-2.38 (inactive),-0.632 (inactive),0.312 (inactive),-10.6 (active),-0.0142 (inactive),-1.01 (inactive),-3,1.25,1.17 (inactive),-0.101,-1.65,-3.79 (inactive),0.309 (inactive),-1.03 (inactive)
O=C1OCCC=C[C@H]2OC34C=CCN(c5ccc(Cl)cc5)C(=O)[C@H]3N(CCCO)C(=O)[C@@H]4C12 (some centres undefined),-0.281,-0.757 (inactive),0.357 (inactive),-0.792 (inactive),0.248 (inactive),-0.163 (inactive),0.881 (inactive),0.415 (inactive),-0.658,-0.0826,-0.869 (inactive),-0.481,-1.83,-3.2 (inactive),-0.511 (inactive),-0.536 (inactive)
C#CCN(C/C=C/c1ccccc1)[C@H](CO)c1ccccc1,-0.832,-16.9 (active),-1.19 (inactive),0.716 (inactive),-0.128 (inactive),-1.31 (inactive),-0.338 (inactive),-1.7 (inactive),-1.45,-0.167,-0.333 (inactive),-0.384,-0.213,-6.53 (inactive),-0.209 (inactive),-0.753 (inactive)
[N-]=[N+]=Nc1ccccc1C[C@@]1(C(=O)N2CCCCC2)N=C(c2ccc(OCCCO)cc2)O[C@@H]1c1ccccc1N=[N+]=[N-],-0.45,-0.893 (inactive),-2.09 (inactive),-0.0853 (inactive),0.578 (inactive),1.48 (inactive),0.472 (inactive),0.208 (inactive),-3.1,-0.0102,0.973 (inactive),0.0553,-2.42,-4.67 (inactive),-0.425 (inactive),-0.286 (inactive)
COCCOC(=O)N1C(=O)[C@@]2(c3ccccc31)[C@H](C(=O)N1CCCCCCC1)[C@H]1C(=O)O[C@H](c3ccccc3)[C@H](c3ccccc3)N1[C@@H]2c1ccc(OCCO)cc1,-0.329,1.79 (inactive),-0.44 (inactive),1.15 (inactive),2.29 (inactive),2.47 (inactive),-0.643 (inactive),-0.623 (inactive),-0.281,2.5,6.55 (inactive),0.992,-2.03,-15.8 (active),-0.261 (inactive),-0.268 (inactive)
C=C(CCCC)/C(=C/C[C@@H](OC(C)=O)c1cccc(OCCO)c1)c1cnc2ccccc2c1,-0.256,-0.236 (inactive),-0.657 (inactive),-3.06 (inactive),0.108 (inactive),0.647 (inactive),0.309 (inactive),-0.132 (inactive),0.418,-0.173,-0.276 (inactive),0.114,-2.99,-4.61 (inactive),-0.24 (inactive),-0.359 (inactive)
NC(=O)[C@@H]1[C@H]2C(=O)O[C@H](c3ccccc3)[C@H](c3ccccc3)N2[C@H](c2ccc(O)cc2)[C@@]12C(=O)Nc1ccc(C#CC3=CCCCC3)cc12,-0.712,0.761 (inactive),-7.46 (inactive),1.68 (inactive),0.802 (inactive),2.07 (inactive),-0.488 (inactive),-0.705 (inactive),-6.39,-0.0696,0.799 (inactive),0.619,-0.303,-0.487 (inactive),0.0025 (inactive),0.518 (inactive)
COc1ccccc1CN1C(=O)c2ccccc2[C@@]2(Cc3ccccc3N(CCCN(C)C)C2=O)[C@@H]1c1ccc(CO)cc1,-0.434,0.259 (inactive),1.17 (inactive),-19.5 (active),0.282 (inactive),-0.746 (inactive),1.28 (inactive),0.468 (inactive),0.723,-0.113,0.0228 (inactive),0.216,-1.3,1.78 (inactive),-0.481 (inactive),-0.454 (inactive)
COc1cc2c(cc1O)C(c1cccs1)N(Cc1cccc(OC(F)(F)F)c1)CC2 (centres undefined),-0.688,-3.07 (inactive),-1.11 (inactive),-4.69 (inactive),-0.0623 (inactive),-0.728 (inactive),-0.0378 (inactive),1.14 (inactive),-1.93,0.171,1.78 (inactive),0.775,-1.9,-2.17 (inactive),-1.02 (inactive),-2.12 (inactive)
CO[C@H]1O[C@H](CO)[C@@H](OC(=O)Nc2ccc(Br)cc2)[C@@H]2OC(=O)[C@H](Cc3cccc(Br)c3)C/C=C/C[C@@H](Cc3cccc(Br)c3)C(=O)O[C@@H]12,-1.34,-1.89 (inactive),-1.79 (inactive),-2.81 (inactive),0.594 (inactive),0.459 (inactive),0.778 (inactive),0.69 (inactive),-1.45,-0.16,0.406 (inactive),0.467,-1.55,1.51 (inactive),-0.423 (inactive),-0.471 (inactive)
